Inconclusive results are not listed. Activity calls are given as the source filed them. How the source made its calls: active means hit-call score of the fitted dose curve at least 0.9, where 1 is the maximum; inconclusive means response in the unintended direction; inactive means score below 0.9.
Experiment: ATG_M_06_EcoTox2: Attagene TRANS-FACTORIAL EcoTox-2 HepG2 Assay for M06 Transcription Factor (Internal Marker)
Protocol: ATG_EcoTox2 is a cell-based, multiplexed assay created by modifying the existing Attagene TRANS-FACTORIAL system to include a panel of nuclear receptors from some or all the following species: human (Homo sapiens), african clawed frog (Xenopus laevis), rainbow trout (Oncorhynchus mykiss), japanese medaka (Oryzias latipes), and zebrafish (Danio rerio). The ECOTOX2-FACTORIAL format uses HepG2, a human liver cell line, with measurements taken at 24 hours after chemical dosing in a 24-well plate. ATG_M_06_EcoTox2 is one of 29 assay components calculated in the ATG_EcoTox2 assay. It is designed to make measurements of mRNA induction, a form of inducible reporter, as detected with fluorescence intensity signals by Reverse transcription polymerase chain reaction (RT-PCR) and Capillary electrophoresis technology.The assay endpoint ATG_M_06_EcoTox2 was analyzed in the positive analysis fitting direction relative to DMSO as the negative control and baseline of activity. Using a type of inducible reporter, measures of mRNA for gain-of-signal activity can be used to understand the background control at the transcription factor-level as they relate to the gene. Furthermore, this assay endpoint can be referred to as a secondary readout, because this assay has produced multiple assay endpoints where this one serves a background control function. To generalize the intended target to other relatable targets, this assay endpoint is annotated to the background measurement intended target family, where the subfamily is internal marker.
Human liver HepG2 cells are transiently transfected with multiple reporter transcription units (MRTUs) in 6-well plates using FuGene 6 reagent (Roche; 3 ml FuGene/1 mg DNA). The MRTU constructs are regulated by a cis-regulating element (promoter). Each RTU expresses a GAL4-UAS that regulates the transcription of a nearby target reporter gene sequence. A major difference between the CIS and TRANS system is that in CIS activities of endogenous TFs are measured, whereas the TRANS assay evaluates changes in activities of exogenous, chimeric NR-Gal4 proteins. […] At the end of 24 hour incubation, total RNA was isolated using TriZol reagent (Invitrogen). The isolated RNA is then reverse-transcribed using oligo(dT) primer and Mo-MLV reverse transcriptase (Invitrogen) with DNAse I (Ambion) treatment for 30 min. The one-tenth of the produced cDNA was amplified by PCR using Taq DNA polymerase (Invitrogen) and two reporter sequence-specific primers. The PCR products were fluorescently labeled by primer extension with 6-arboxyfluorescein (6-FAM) 5'-labeled reporter sequence-specific primer (2 min at 95 C, 20 s at 68 C and 10 min at 72 C) and these products were digested with 5U of HpaI (New England Biolabs) for 2h at 37 C. The fragments were purified using Qiaquick PCR columns (Qiagen), analyzed on an ABI 3130xL genetic analyzer (Applied Biosystems) with peak positions identified by using a set of X-rhodamine (ROX)-labeled MapMarker1000 molecular weight standards (BioVentures). The raw capillary electrophoresis data was processed using Attagraph software (Attagene).
In the case of `C=C(c1ccc(C(=O)O)cc1)c1cc2c(cc1C)C(C)(C)CCC2(C)C`, the outcome is reported as “inactive”. In the case of `CC(C)(Oc1ccc(C2CC2(Cl)Cl)cc1)C(=O)O` (stereo unspecified), the outcome is reported as “inactive”. With `CC(C)OC(=O)C(C)(C)Oc1ccc(C(=O)c2ccc(Cl)cc2)cc1` the outcome was “inactive”. For `Cc1nc(-c2ccc(C(F)(F)F)cc2)sc1C(=O)NCc1ccc(OC(C)(C)C(=O)O)cc1`, the outcome was “inactive”. For `Cc1cccc(Nc2cc(Cl)nc(SCC(=O)O)n2)c1C`, the outcome was “inactive”. In the case of `CC(C)(Oc1ccc(CCNC(=O)c2ccc(Cl)cc2)cc1)C(=O)O`, the outcome is reported as “inactive”. With `CC(c1cc2ccccc2s1)N(O)C(N)=O` (stereo unspecified) the outcome was “inactive”. In the case of `CN(CCOc1ccc(CC2SC(=O)NC2=O)cc1)c1ccccn1` (stereo unspecified), the outcome is reported as “inactive”. With `Cc1c(C)c2c(c(C)c1O)CCC(C)(COc1ccc(CC3SC(=O)NC3=O)cc1)O2` (stereo unspecified) the outcome was “inactive”. In the case of `CC(C)(Oc1ccc(Cl)cc1)C(=O)O`, the outcome is reported as “inactive”. For `C[C@]12C=CC(=O)C=C1CC[C@@H]1[C@@H]2C(=O)C[C@@]2(C)[C@H]1CC[C@]2(O)C(=O)CO`, the outcome was “inactive”.

Source: PubChem BioAssay AID2284359 (EPA ToxCast)
